# Measurements taken from ChEMBL document CHEMBL4888484, “Replenishing the malaria drug discovery pipeline: Screening and hit evaluation of the MMV Hit Generation Library 1 (HGL1) against asexual blood stage Plasmodium falciparum ,using a nano luciferase reporter read-out” (2022).
# Hit rate of the full screen: of about 4,800 compounds, about 410 (8.5%) showed an effect of 50% or more. The sample holds strong results, similar compounds and a random draw of the others, so the mix is not that of the screen.
# Test system: Plasmodium falciparum
# Assay: Confirmatory screen in NF54 pLDH assay, in single point, at 2uM, 72h
# Assay type: functional, Erythrocyte
# Details: timepoint 72 hour
row,SMILES,% Inhibition
1,Cc1cc(NC(=O)Cn2c(=O)n(CCc3ccccc3)c(=O)c3ccccc32)no1,13%
2,CC(=O)Nc1cccc(NC(=O)[C@H]2CC[C@H](Cn3c(O)nc4ccccc4c3=O)CC2)c1,5%
3,O=C(NC[C@H](O)c1ccc(Cl)s1)c1ccsc1,2%
4,O=C(Nc1cccc(OCCn2cncn2)c1)[C@@H]1CCCc2ccccc21,-19%
5,Cc1ccc(CNC2CCN(C)CC2)c(OCc2ccco2)c1,3%
6,CCOC(=O)c1cc(NC(=O)C(C)(C)NC(=O)OC(C)(C)C)c(F)cc1C,8%
7,Cc1cccc(C(=O)Nc2ccc(N3CCCCCC3)cc2C(=O)O)c1,-10%
8,O=C(CCc1ccccc1)Nc1ccc(-n2nn[nH]c2=O)cc1,15%
9,CC(C)CC[C@@H](CCNCCN(C)C)c1ccc(Cl)cc1,103%
10,FC(F)(F)C1CCCC(NCc2c[nH]nc2-c2cccnc2)C1 (stereo unspecified),3%
11,O=C(c1cccc(C(=O)N2CCN(C(c3ccccc3)c3ccccc3)CC2)c1)N1CCN(C(c2ccccc2)c2ccccc2)CC1,26%
12,CCCCCNC(=O)NCc1ncoc1C,4%
13,c1cc(-c2nc3cc4ccccc4cc3[nH]2)nc(-c2nc3cc4ccccc4cc3[nH]2)c1,97%
14,Cc1cccc(NC(=O)CC(C)(C)CC(=O)O)c1C,13%
15,N#CC(c1ccc(Cl)cc1)N1N=C(c2ccccc2)CC1c1ccccc1 (stereo unspecified),10%
16,Cc1ccc(-c2cc(O)cc(CC[C@H]3CCCCN3)c2)c(C)n1,66%
17,CCc1nnc2cc(N3CCN(C(=O)c4ccc(OC)cc4)CC3)cnn12,11%
18,Cc1ccnc(-c2noc(Cn3c(=O)c(C)cn(C)c3=O)n2)c1,4%
19,NCc1cccc(C(=O)N2CCc3cc4ccc3[C@@H]2c2cccc(c2)OCCCNC(=O)c2cc(ccc2O)O4)c1,98%
20,Cc1ccccc1N1C2=CCCCCN2C[C@]1(O)c1ccc(Br)cc1,14%
21,CC(C)c1ccc(-c2nc(CN3CCCCC3)cc(CN3CCCCC3)c2O)cc1,95%

row,SMILES,% Inhibition
1,COc1ccc2c(c1)[n+](CC(=O)c1ccc(-c3ccc(Br)cc3)cc1)c(CO)n2C,54%
2,O=C(CN1CCC[C@H]1C1CCCC1)NCC1CCCCC1,61%
3,COc1cc(N)c(NC(C)=O)cc1Cl,7%
4,C[C@@H]1CN(c2ccc(N)cn2)C[C@H](C)O1,-12%
5,C[N+]12CCCCC1C(OC(=O)C1(c3ccccc3)CCCC1)CCC2 (stereo unspecified),60%
6,O=C([C@H]1CCCN(C(=O)N2CCc3sccc3C2)C1)N1CCc2[nH]ncc2C1,-7%
7,CNc1nc(NCc2ccccc2)nc2ccccc12,91%
8,CCOc1ccc(C(=O)N2CCN(c3nnc4ccccn34)CC2)cc1,8%
9,NS(=O)(=O)c1ccc(CCNc2nc(-c3ccccc3)nc3ccccc23)cc1,5%
10,CCOC(=O)c1nc(-c2cccnc2)cs1,-8%
11,O=C(N[C@@H](N1CCCCCC1)C(Cl)(Cl)Cl)c1cccc(Cl)c1,-20%
12,COc1ccccc1C(=O)N1CCC([C@H](NC(=O)c2ccc3c(c2)OCO3)C(=O)NC(C)C)CC1,10%
13,Cc1cc(C)n(C(=O)CNC(=O)c2ccccn2)n1,14%
14,COc1ccc(-c2cc(-c3ccccc3)nc(N3CCC(C)CC3)n2)cc1,43%
15,CC(=O)Nc1ccc(NC(=O)CCC(C)C)cc1,-6%
16,O=C(CN1C(=O)N[C@H](c2ccc(F)cc2)C1=O)Nc1ccc2c(c1)OCCO2,5%
17,Cc1ccc(N(C)CC(=O)N2CCC2)c(Br)c1,-7%
18,Cc1n[nH]c2ncc(NC(=O)c3ccc(CCC(F)(F)F)cc3)cc12,17%
19,Cc1cccnc1C(F)(F)C(=O)Nc1cc(C)c(O)c(C)c1,11%
20,c1ccc(Oc2ccc(CNCc3nnc4n3CCCCC4)o2)cc1,9%
21,O=C(Nc1ccc(Cl)cc1)n1c(=S)oc2cc(Br)ccc21,2%

row,SMILES,% Inhibition
1,CN(CCN)c1ccc(Br)cc1C#N,9%
2,C[C@H]1C[C@@H](O)CCN1C(=O)c1cccc2sc(C(F)(F)F)nc12,3%
3,Cc1sc2nc(-c3ccccn3)nc(NCC(=O)N3CCC(O)CC3)c2c1-c1ccccc1,23%
4,Cc1ccc(OCC(=O)Nc2ccc(N3CCn4c(nc5ccccc54)C3)cc2Cl)cc1,-20%
5,CN(C)CCCNCc1ccccc1F,10%
6,Cc1ccc(NS(=O)(=O)c2ccc(NC(=O)CN(c3cc(Cl)ccc3C)S(C)(=O)=O)cc2)cc1C,-13%
7,C#CCN(C(=O)NC1CCN(C(C)=O)CC1)C1CCCC1,-12%
8,N#Cc1c(-c2ccccc2)cc(-c2ccccc2)n(C(=O)c2ccc(F)cc2)c1=O,9%
9,Cc1cc(=O)[nH]c(-n2nc(C3CC3)cc2NC(=O)C(C)(C)Oc2ccc(Cl)cc2)n1,82%
10,CS(=O)(=O)Nc1nc2ccc(NC(=O)c3cc(-c4ccccc4)nc4ccccc34)cc2s1,3%
11,CC(=O)N1C(C(=O)O)Cc2c([nH]c3ccccc23)C1c1ccc2c(c1)OCO2 (stereo unspecified),5%
12,CCN(CC)c1nc(-c2ccccc2)c(C#N)c(N)c1C#N,12%
13,Fc1cc(Cl)cnc1N1CCC2(CCOCC2)C1,12%
14,CC(C)N(C)S(=O)(=O)Nc1ccc(Br)cc1O,9%
15,C#C[C@H](C)OC(=O)c1cccc(Nc2cnccn2)c1,10%
16,O=C(Cc1ccc(N(Cc2cccc(F)c2)C(=O)C2CCCC2)cc1)NCCN1CCCCC1,43%
17,Cn1c(-c2ccc(Cl)c(Cl)c2)c[n+](CC(=O)c2ccc(F)cc2)c1N,-12%
18,Cc1cc(NC(=O)NC(C)C)c2[nH]c(C(=O)N3CCOCC3)c(-c3ccccc3)c2c1,9%
19,Cc1cc(NC(=O)C(=O)NC2CC(C)CC(C)(C)C2)n(-c2nc3c(c(=O)[nH]2)CCC3)n1 (stereo unspecified),84%
